Sampled rows, rich in hits. Any-hit rate of the full collection: about 3.1%.
HEK293 cAMP ctrl: counter-screen for TSHR agonists: cAMP increase in parental HEK293; parental HEK293 CNG cAMP sensor, membrane potential fluorescence; Potency, µM (highest dose often 57.1 µM), without a hit: top-dose activation, most hits filed as activators; 73,000 tested, 2.5% active; AID 938; note: % of control where 0% means no effect; nearly all actives have a fitted effect of over 55% in size
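Parental HEK 293 cells stably expressing a modified CNG channel (no TSHR) report cAMP rise as membrane depolarization. Membrane potential dye with 100 uM RO 20-1724 was loaded for 60 min at room temperature, then compound added for 30 min; fluorescence read at 590 nm.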
TSHR ag: TSH receptor (human) agonism; P16473; Potency, µM (titrated, usually from 57.1 µM), inactives show at the highest dose activation, hits mostly activators; 73,000 tested, 0.48% active; HEK293-CNG-TSHR cells (CNG channel as cAMP sensor), membrane potential dye, cAMP; active = well fitted activation curve with a large enough effect in the main read-out, with a control signal flat, not every such curve was filed as active; inconclusive = small, poorly fitted or top-dose-only effect, or a change in a side signal; inactive = no such curve, though single readings can be large or run the other way; % of control where 0% means no effect;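 note: the control signal comes from parental cells without the receptor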
Target sequence (P16473 whole entry, looked up): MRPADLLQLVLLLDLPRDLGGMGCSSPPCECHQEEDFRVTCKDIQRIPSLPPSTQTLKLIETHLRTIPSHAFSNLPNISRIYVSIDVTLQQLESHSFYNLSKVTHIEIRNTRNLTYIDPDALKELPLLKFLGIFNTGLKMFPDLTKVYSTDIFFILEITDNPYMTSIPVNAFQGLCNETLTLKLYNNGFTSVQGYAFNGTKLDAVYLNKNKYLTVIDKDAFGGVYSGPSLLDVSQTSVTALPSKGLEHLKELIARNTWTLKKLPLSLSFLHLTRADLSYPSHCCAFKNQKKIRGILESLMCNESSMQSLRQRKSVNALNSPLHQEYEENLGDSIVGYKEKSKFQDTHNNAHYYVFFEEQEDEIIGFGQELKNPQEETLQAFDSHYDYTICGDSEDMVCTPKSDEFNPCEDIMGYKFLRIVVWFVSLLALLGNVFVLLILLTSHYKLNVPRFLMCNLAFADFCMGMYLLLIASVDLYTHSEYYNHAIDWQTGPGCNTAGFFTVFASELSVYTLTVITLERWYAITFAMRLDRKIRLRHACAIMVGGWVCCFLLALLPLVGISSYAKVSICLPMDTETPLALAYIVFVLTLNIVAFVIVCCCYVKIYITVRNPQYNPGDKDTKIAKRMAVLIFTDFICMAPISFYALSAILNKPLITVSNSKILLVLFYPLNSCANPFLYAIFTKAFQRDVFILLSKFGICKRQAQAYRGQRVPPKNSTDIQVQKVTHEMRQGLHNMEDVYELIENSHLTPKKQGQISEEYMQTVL
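cAMP rise detected as CNG-channel membrane depolarization by fluorescent dye (emission 590 nm), 30 min after compound, following 60 min dye loading containing 100 uM RO 20-1724 at room temperature. Cells: TSHR/CNG HEK 293, with parental CNG HEK 293 as control.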
IkB sig inh: suppresses IkB signaling in ABC-DLBCL reporter cells; 110,000 tested, 0.04% active; Potency, µM (top dose mostly 57.1 µM), for inactives: top-dose IkBa stabilization activation; ABC-DLBCL IkBa-CBG/CBR dual luciferase ratio, 4 h; response scale: scaled: untreated 0%, proteasome inhibitor 100%; AID 445; active = well fitted curve in the direction sought with a large enough effect in the signal ratio, not every such curve was filed as active; inconclusive = small, poorly fitted or top-dose-only effect, or a change in a side signal; the % refers to the signal ratio;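 note: the direction sought is a rising ratio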
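Curves were fitted separately to fusion (green), unfused (red) and ratio luminescence, then classed by r2, magnitude and activity. Cells: OCI-Ly3, 4 h compound plus doxycycline at 37C; 10 uM MG-132 defined full response.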
p53ts 39C kill: cytotoxicity in p53ts cells at nonpermissive temperature. 130,000 tested, 1.5% active. Potency, µM (titrated, usually from 46.1 µM), for the others: top-dose activity change, negative = cell killing, most hits filed as cytotoxic. AID 902. H1299-p53A138V viability at 39C, ATP luminescence, 24 h; note: % is set by controls: 0 for no effect and ±100 for the full control effect; nearly all actives have a fitted effect of over 55% in size
Imprint erasure: genomic imprint erasure induction; mouse ES Peg3-LacZ reporter, beta-gal luminescence, 40 h; Potency, µM (series often up to 60.7 µM), without a hit: top-dose activity change, positive = activation, most hits filed as activators; 110,000 tested, 0.02% active; AID 1948
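Readout: BetaGlo luminescence (5 min, room temp) for LacZ from the normally silent maternal Peg3 allele in female Peg3LacZ-Neo ES cells. Cells 300/well, 40 h, 37C, 5% CO2. Data normalized per plate to negative controls.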
p53ts 32C tox: p53ts cell cytotoxicity, permissive temperature; AID 924; H1299-p53A138V at 32C, ATP luminescence viability, 24 h; 130,000 tested, 0.93% active; Potency, µM (doses to about 46.1 µM), without a hit: at the highest dose activity change, negative = cytotoxicity, usual class: cytotoxic;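 note: 0% = DMSO and -100% = full killing by reference compound; nearly all actives have a fitted effect of over 55% in size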
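ATP-content luminescence (ATPlite) read-out after 24 h compound exposure at 32C in H1299-p53A138V cells (600/well). Tested up to 46 uM. Normalized to DMSO (0%) and 100 uM tamoxifen (100% killing); Hill-fit AC50.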
* hit, by the source's call; ? = inconclusive; . = not tested or not shown; ! = not active in a repeat; [ ] = another dose, or the depositor's remark. Unless noted, calls come from the whole dose curve; as a rule, active = well fitted curve in the direction sought with a large enough effect; inconclusive = small, poorly fitted or top-dose-only effect, or another doubt; inactive = no such curve, though single readings can be large; an effect the other way counts as inactive or inconclusive. Potency is the fitted concentration of half-maximal effect.

SMILES	HEK293 cAMP ctrl	TSHR ag	IkB sig inh	p53ts 39C kill	Imprint erasure	p53ts 32C tox
CCOC(=O)C1=C(C)OC(N)=C(C#N)C1c1cc2c(cc1Br)OCO2 (stereo not drawn)	22%	.	2%	-10%	-12%	-8%
O=C1c2ccccc2C(=O)C1c1ccnc2ccccc12	.	.	.	5.6µM*	.	?
COc1ccccc1OCc1nc2ccccc2n1Cc1ccccc1	.	.	?	-5%	-19%[10.9 µM]	-4%
COc1ccc2[nH]c(=O)c(CN(C3CCCCC3)C(c3nnnn3Cc3ccco3)C(C)C)cc2c1 (stereo not drawn)	24%	-17%	7.9µM*	?	.	20%
Cc1ccc(C(=O)N2CCN(c3ccccc3)CC2)cc1C	25µM*	?	-1%	13%	9%	-2%
Cc1cccn2c(=O)cc(COc3ccc(NC(=O)COc4ccc(F)cc4)cc3)nc12	.	.	0%	-3%	13%[10.9 µM]	2%
COc1cccc(/C=C/c2nc(C#N)c(N3CCC(C(N)=O)CC3)o2)c1	.	.	?	-19%	?	2%
c1ccc(Nc2nc(-c3ccncc3)nc3ccccc23)cc1	.	.	.	14%	.	.
CSc1cccc(NC(=O)C2CCCN(C(=O)c3cnn(-c4ccc(F)cc4)c3-n3cccc3)C2)c1 (stereo not drawn)	.	.	1%	-11%	-14%[10.9 µM]	4%
CN1C(=O)CSc2ccc(NC(=O)N3CCc4ccccc43)cc21	-3%	0%	?	?	-45%	10µM*
O=C(Nc1nc2c(F)cccc2s1)c1ccc2c(c1)OCCO2	.	.	?	5µM*	-30%[10.9 µM]	10µM*
Cc1ccc(/C=C/c2nc3ccccc3n2S(=O)(=O)c2cccc(Cl)c2)cc1	.	.	?	3.2µM*	-84%[10.9 µM]	3.2µM*
O=S(=O)(c1ccc2c(c1)OCCO2)N(Cc1ccc(F)cc1)Cc1nnc(-c2cccs2)o1	2µM*	?	4%	8%	-19%	-2%
CCCCCCC1C(C#N)=C(N)OC2=C1C(=O)CC(C)(C)C2 (stereo not drawn)	11%	10%	2%	4%	-13%	-9%
COc1ccc(CN/C(C)=C(/C#N)C(N)=O)cc1OC	-2%	13µM*	-3%	-2%	7%	4%
CC(C)=CCC/C(C)=C/COc1c2occc2cc2ccc(=O)oc12	.	.	.	-14%	-13%	5%
Cc1noc(C)c1CSc1nnc(-c2ccccc2F)n1CCc1ccccc1	10µM*	?	1%	-5%	-9%	9%
COC(=O)c1ccc(C(NC(=O)OCc2ccccc2)/C(C)=C/[C@@H](C)C(=O)NC2CCCCC2)cc1 (stereo partly drawn)	16µM*	?	.	-10%	-10%	17%
COc1ccc2nc(NC(=O)c3nc(S(=O)(=O)Cc4ccc(C)cc4)ncc3Cl)sc2c1	.	.	?	6.3µM*	-18%[10.9 µM]	?
CCn1c(SCC(=O)c2cc(OC)ccc2OC)nnc1C(C)C	18%	3%	?	0%	-4%	-1%
COc1ccccc1N1CCN(C(=O)CSc2nc(-c3ccc(C(C)C)cc3)no2)CC1	.	.	?	?	-11%[10.9 µM]	7.9µM*
CCCC[C@@H]1C[C@H]1C(NC(=O)c1ccccc1)c1ccc(Cl)cc1 (stereo partly drawn)	?	?	.	-8%	-16%	-3%
Cc1cccc(NC(=O)C(=O)NCCc2csc(-c3ccc(C(F)(F)F)cc3)n2)c1C	.	.	-2%	?	-4%[10.9 µM]	6%
O=C(C1CC1)N1CCc2cc(S(=O)(=O)NCC3COc4ccccc4O3)ccc21 (stereo not drawn)	?	?	?	-14%	-6%	-2%
Cc1ccc(Cn2nnc3c(=O)n(Cc4cc(C)ccc4C)cnc32)cc1	3.2µM*	?	0%	-14%	-10%	0%
Cc1cc2oc(C(=O)N(Cc3ccccc3F)C3CCS(=O)(=O)C3)c(C)c2cc1Cl (stereo not drawn)	.	.	?	1%	-11%[10.9 µM]	12%

High-throughput results (PubChem BioAssay)
